Records with an inconclusive call do not appear. Activity calls are given as the source filed them. Unless noted, calls come from the whole dose curve; as a rule, active = well fitted curve in the direction sought with a large enough effect in the repeat runs; inconclusive = weak or mixed curves; inactive = no such curve, though single readings can be large; an effect the other way counts as inactive or inconclusive.
Key:
[1] = qHTS assay to identify small molecule agonists of the RXR signaling pathway - cell viability counter screen (AID 1159529);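 note: HEK 293T cells carrying an RXR-alpha UAS beta-lactamase reporter; nearly all actives have a fitted effect of over 50% in size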
Outline: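 HEK 293T RXRa-bla cells, 2% CS-FBS; 5 h settle; cpd 16 h 37 C, 5% CO2; CellTiter-Glo 30 min RT, luminescence. Tetraoctyl ammonium bromide as positive control.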

[2] = qHTS assay to identify small molecule antagonists of the retinoid acid receptor (RAR) signaling pathway - cell viability counter screen (AID 1159551); note: nearly all actives have a fitted effect of over 35% in size
Outline: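 Viability of C3RL4 cells is quantified from ATP by luminescence after 6 h treatment at 37 C with compounds and 1 uM retinol.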

[3] = qHTS assay to identify small molecule antagonists of the retinoic acid receptor (RAR) signaling pathway (AID 1159552; note: nearly all actives have a fitted effect of over 50% in size)
Outline: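 Cells of the C3RL4 line were seeded, incubated overnight, then dosed with compounds in DMSO followed immediately by retinol (1 uM final). Six hours later luciferase detection reagent went in; signal was measured after 30 min at RT.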

[4] = qHTS assay to identify small molecule agonists of the retinoic acid receptor (RAR) signaling pathway (AID 1159553); settings: C3RL4 RARE luciferase reporter, agonist, 6 h; activation: at 73.3 µM (top of the series) unless noted
Outline: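 Compounds dissolved in DMSO were pinned onto C3RL4 cells seeded the previous day, and plates were held 6 hr at 37 C. RARE-driven luciferase output was then read by luminescence.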

[5] = qHTS assay to identify small molecule antagonists of the estrogen related receptor (ERR) signaling pathway from Tox21 library - cell viability counter screen (AID 1224834); note: nearly all actives have a fitted effect of over 30% in size
Outline: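 In this quantitative HTS format, ERR cells receive compounds in DMSO and are incubated for 17.5 h at 37 C. Live-cell protease activity is then detected with CellTiter-Fluor.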

[6] = target: Luciferin 4-monooxygenase (Photinus pyralis) (UniProt P08659); assay: qHTS assay to identify small molecule inhibitors of firefly luciferase (AID 1224835); note: nearly all actives have a fitted effect of over 25% in size
Luciferin 4-monooxygenase (Photinus pyralis), sequence (P08659 whole entry, looked up): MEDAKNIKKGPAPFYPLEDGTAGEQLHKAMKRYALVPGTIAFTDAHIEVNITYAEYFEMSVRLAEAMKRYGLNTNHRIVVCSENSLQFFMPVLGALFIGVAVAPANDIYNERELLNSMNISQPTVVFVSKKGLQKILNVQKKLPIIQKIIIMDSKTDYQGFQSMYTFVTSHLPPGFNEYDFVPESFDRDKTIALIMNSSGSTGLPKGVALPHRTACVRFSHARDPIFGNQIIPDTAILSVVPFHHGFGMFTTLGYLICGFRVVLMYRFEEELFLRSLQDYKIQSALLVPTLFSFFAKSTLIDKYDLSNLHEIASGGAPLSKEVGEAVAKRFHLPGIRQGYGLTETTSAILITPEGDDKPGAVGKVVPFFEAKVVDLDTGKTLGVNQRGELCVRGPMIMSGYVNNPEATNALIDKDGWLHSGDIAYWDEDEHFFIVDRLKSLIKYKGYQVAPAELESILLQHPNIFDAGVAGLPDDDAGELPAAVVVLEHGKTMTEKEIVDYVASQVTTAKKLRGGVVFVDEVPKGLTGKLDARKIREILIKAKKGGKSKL
Outline: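 Biochemical qHTS: compounds run as interplate titrations against purified firefly enzyme, with D-luciferin and ATP each at its KM concentration. Light output recorded by CCD imaging.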

[7] = qHTS assay to identify small molecule agonists of the constitutive androstane receptor (CAR) signaling pathway - cell viability counter screen (AID 1224836); note: nearly all actives have a fitted effect of over 45% in size
Outline: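 HepG2-CYP2B6-hCAR, 2500 cells/well, 4 h pre-incubation; cpd 15 conc + PK11195 0.75 uM final; 23 h, 37 C/5% CO2; CellTiter-Fluor, fluorescence.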

[8] = qHTS assay to identify small molecule antagonists of the constitutive androstane receptor (CAR) signaling pathway - cell viability counter screen (AID 1224837); note: nearly all actives have a fitted effect of over 45% in size
Outline: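 In quantitative HTS format, compounds at 15 concentrations were applied to HepG2 cells double-transfected with hCAR and CYP2B6-2.2kb under 50 nM CITCO stimulation; live-cell protease activity was read after 23 hr via CellTiter-Fluor.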

[9] = qHTS assay to identify small molecule antagonists of the estrogen related receptor signaling pathway with the pleiotropic PPARgamma coactivator (PGC) from Tox21 10K library - cell viability counter screen (AID 1224840; active = well fitted cell-killing curve with a large enough effect in the repeat runs, not every such curve was filed as active; note: nearly all actives have a fitted effect of over 40% in size)
Outline: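 Viability counter screen, PGC/ERR cells: 17.5 h compound exposure at 37 C, CellTiter-Fluor fluorescence endpoint.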

[10] = target: Thyrotropin receptor (Homo sapiens) (UniProt P16473); assay: qHTS assay to identify small molecule agonists of the thyroid stimulating hormone receptor (TSHR) signaling pathway (AID 1224843; calls by dose curve; note: nearly all actives have a fitted effect of over 45% in size)
Thyrotropin receptor (Homo sapiens), sequence (P16473 whole entry, looked up): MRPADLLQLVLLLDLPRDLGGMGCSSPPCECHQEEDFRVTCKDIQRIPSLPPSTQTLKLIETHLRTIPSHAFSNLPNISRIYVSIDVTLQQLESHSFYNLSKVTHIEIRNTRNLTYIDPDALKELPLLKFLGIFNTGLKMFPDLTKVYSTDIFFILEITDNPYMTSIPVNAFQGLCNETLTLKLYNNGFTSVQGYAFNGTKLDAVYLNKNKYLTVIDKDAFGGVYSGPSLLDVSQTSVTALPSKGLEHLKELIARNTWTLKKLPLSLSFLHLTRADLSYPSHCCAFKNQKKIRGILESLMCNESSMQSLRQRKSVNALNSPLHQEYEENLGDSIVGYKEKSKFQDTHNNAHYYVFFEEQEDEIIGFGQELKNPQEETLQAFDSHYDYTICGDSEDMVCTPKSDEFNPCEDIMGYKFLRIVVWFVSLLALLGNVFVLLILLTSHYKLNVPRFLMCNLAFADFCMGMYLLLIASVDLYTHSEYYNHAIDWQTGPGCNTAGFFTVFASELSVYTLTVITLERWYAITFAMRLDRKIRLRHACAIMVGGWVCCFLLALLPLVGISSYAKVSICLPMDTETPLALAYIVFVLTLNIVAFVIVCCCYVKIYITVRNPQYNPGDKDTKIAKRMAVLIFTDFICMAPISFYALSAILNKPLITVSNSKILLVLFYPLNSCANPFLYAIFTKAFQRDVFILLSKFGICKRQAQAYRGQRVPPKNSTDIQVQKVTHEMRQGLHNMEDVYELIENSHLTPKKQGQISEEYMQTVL
Outline: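 HEK293/TSHR, 800 cells/well; cpd 30 min RT; add cAMP-d2 + anti-cAMP-cryptate, 1 h RT; fluorescence read on plate reader. 15-pt titration, n=3.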

[11] = target: Nuclear receptor subfamily 1 group I member 3 (Homo sapiens) (UniProt Q14994); assay: qHTS assay to identify small molecule antagonists of the constitutive androstane receptor (CAR) signaling pathway (AID 1224838); note: nearly all actives have a fitted effect of over 40% in size
Nuclear receptor subfamily 1 group I member 3 (Homo sapiens), sequence (Q14994 whole entry, looked up): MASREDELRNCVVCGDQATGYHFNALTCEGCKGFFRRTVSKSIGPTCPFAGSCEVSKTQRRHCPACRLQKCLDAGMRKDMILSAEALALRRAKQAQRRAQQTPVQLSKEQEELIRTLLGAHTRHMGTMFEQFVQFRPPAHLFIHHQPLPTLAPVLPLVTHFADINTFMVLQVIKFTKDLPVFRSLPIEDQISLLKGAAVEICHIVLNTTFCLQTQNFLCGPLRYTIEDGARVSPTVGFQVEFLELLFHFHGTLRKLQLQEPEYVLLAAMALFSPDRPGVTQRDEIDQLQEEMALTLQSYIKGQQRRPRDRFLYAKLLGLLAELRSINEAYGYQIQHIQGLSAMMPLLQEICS
Outline: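 CITCO-stimulated (50 nM final) HepG2 cells stably transfected with hCAR and CYP2B6-2.2kb luciferase were exposed to compounds at 15 concentrations for 24 h at 37 C/5% CO2. A luciferase reagent was added and luminescence recorded after 30 min.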

[12] = qHTS assay to identify small molecule antagonists of the estrogen related receptor signaling pathway with the pleiotropic PPARgamma coactivator (PGC) from Tox21 10K library (AID 1224841; call rule not given here; note: actives are mostly falling curves and most rising ones were filed inactive; nearly all actives have a fitted effect of over 50% in size)
Outline: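 In the PGC/ERR line, DMSO solutions of test chemicals are pin-delivered to 2,000 cells/well six hours after dispensing. Following eighteen hours' incubation, One-Glo reagent is added and luminescence recorded.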

[13] = qHTS assay to identify small molecule agonists of the estrogen related receptor signaling pathway with the pleiotropic PPARgamma coactivator (PGC) from Tox21 10K library (AID 1224842); note: nearly all actives have a fitted effect of over 15% in size
Outline: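 PGC/ERR reporter cell line, 2,000 cells per well, incubated 6 h at 37 C before 23 nL compound in DMSO was added. After 18 h at 37 C, One-Glo luminescence read following 30 min at room temperature.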

[14] = qHTS assay to identify small molecule antagonists of the estrogen related receptor (ERR) signaling pathway - cell viability counter screen (AID 1224818)
Outline: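 Cytotoxicity check run alongside the ERR antagonist screen: cells exposed to test compounds 17.5 h at 37 C, viability taken as CellTiter-Fluor fluorescence intensity.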

[15] = qHTS assay to identify small molecule antagonists of the estrogen related receptor signaling pathway with the pleiotropic PPARgamma coactivator (PGC) cell viability counter screen (AID 1224822)
Outline: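 Viable cell signal (CellTiter-Fluor, 30 min, 37 C/5% CO2) was measured in PGC/ERR cells after a 17.5 h compound incubation.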

[16] = target: Nuclear receptor subfamily 1 group I member 3 (Homo sapiens) (UniProt Q14994); assay: qHTS assay to identify small molecule agonists of the constitutive androstane receptor (CAR) signaling pathway (AID 1224839);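 note: HepG2 cells stably carrying human CAR and a CYP2B6 luciferase reporter; nearly all actives have a fitted effect of over 15% in size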
Outline: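 HepG2-CYP2B6-hCAR cells, 2500/well, 4 h pre-incubation; compounds 15 conc.; PK11195 0.75 uM final; 24 h, 37 C/5% CO2; ONE-Glo luciferase read.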

Measured: Potency

CO[Si](CCCNCCN)(OC)OC
not listed: [11] | [12] | [13] | [14] | [15] | [16]
inactive: all other assays above

CC/C(C)=N/O
not listed: [9] | [12] | [13] | [14] | [15] | [16]
inactive: all other assays above

COc1c(Cl)ccc(Cl)c1C(=O)O
not listed: [12] | [13] | [14] | [15] | [16]
inactive: all other assays above

CCCOCC(C)O (stereo unspecified)
not listed: [11] | [14] | [15] | [16]
inactive: all other assays above

Oc1ccc(Cc2ccccc2O)cc1
not listed: [9] | [12] | [13] | [14] | [15] | [16]
inactive: all other assays above

CN1Cc2c(N)cccc2C(c2ccccc2)C1 (stereo unspecified)
not listed: [12] | [13]
inactive: all other assays above

Cc1cc(CC(=O)O)n(C)c1C(=O)c1ccc(Cl)cc1
not listed: [11] | [12] | [13] | [14] | [15] | [16]
inactive: all other assays above

O=[N+]([O-])c1ccccc1C(F)(F)F
not listed: [14] | [15] | [16]
inactive: all other assays above

OB(O)O
not listed: [14] | [15]
inactive: all other assays above

Cc1cc(C)c(O)c(C)c1
not listed: [14] | [15]
inactive: all other assays above

CS(=O)(=O)c1ccc(Cl)cc1
not listed: [14] | [15] | [16]
inactive: all other assays above

CC(=O)C(C)C
inactive: [1] | [2] | [3] | [4] | [5] | [6] | [7]

COc1ccccc1[N+](=O)[O-]
not listed: [9] | [10] | [14] | [15] | [16]
inactive: all other assays above

CCOC(=O)CC(=O)OCC
not listed: [11] | [12] | [13] | [14] | [15] | [16]
inactive: all other assays above

O=C1C(N(CO)C(=O)NCO)N(CO)C(=O)N1CO (stereo unspecified)
not listed: [8] | [12] | [13] | [14] | [15]
inactive: all other assays above

COC(=O)/C=C\C(=O)OC
not listed: [8] | [9] | [14] | [15]
inactive: all other assays above

O=C1OC(=O)c2c(Cl)c(Cl)c(Cl)c(Cl)c21
not listed: [9] | [14] | [15] | [16]
inactive: all other assays above

C=C(C)CC(C)(C)C
inactive: [1] | [2] | [3] | [4] | [5] | [6] | [7] | [8] | [10]

CC(=O)OC/C=C(\C)CCC=C(C)C
not listed: [9] | [12] | [13] | [14] | [15] | [16]
inactive: all other assays above

CCCCCC(C)=O
not listed: [10] | [14] | [15]
inactive: all other assays above

CCCCC(=O)O
not listed: [12] | [13] | [14] | [15] | [16]
inactive: all other assays above

Cc1cccc(C)c1[N+](=O)[O-]
inactive: [1] | [2] | [3] | [4] | [5] | [6] | [7] | [8] | [10]

— PubChem BioAssay (Tox21)
